Measurements from PMC11006913.
Substitutions are numbered along the chain they refer to.

Assays:
Test in all cases: PBM; 200 nM protein, PBS
Conditions in all cases: dsDNA, one strand shown
PROP1 [1] = biological target: PROP1 (Homo sapiens, UniProt O75360 56-141)
PROP1 [2] = biological target: PROP1 (Homo sapiens, UniProt O75360 56-141, R99H)
PROP1 [3] = biological target: PROP1 (Homo sapiens, UniProt O75360 56-141, F88S)
SIX6 = biological target: T1, SIX6 (Homo sapiens, UniProt O95475 114-200)
T1 sequence: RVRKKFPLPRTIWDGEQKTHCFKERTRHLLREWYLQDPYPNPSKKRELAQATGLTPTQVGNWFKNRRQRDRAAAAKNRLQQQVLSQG

VAX1 [4] = biological target: VAX1 (Homo sapiens, UniProt Q5SQQ9 86-172)
VAX1 [5] = biological target: VAX1 (Homo sapiens, UniProt Q5SQQ9 86-172, T142I)
VAX1 [6] = biological target: VAX1 (Homo sapiens, UniProt Q5SQQ9 86-172, K157R)
NKX3-2 [7] = biological target: NKX3-2 (Homo sapiens, UniProt P78367 192-278, P234S)
NKX3-2 [8] = biological target: NKX3-2 (Homo sapiens, UniProt P78367 192-278)
HOXA4 [9] = biological target: HOXA4 (Homo sapiens, UniProt Q00056 201-287, W262R)
HOXA4 [10] = biological target: HOXA4 (Homo sapiens, UniProt Q00056 201-287, R217L)
HOXD13 [11] = biological target: HOXD13 (Homo sapiens, UniProt P35453 263-343, T313R)
HOXD13 [12] = biological target: HOXD13 (Homo sapiens, UniProt P35453 263-343)
HOXA4 [13] = biological target: HOXA4 (Homo sapiens, UniProt Q00056 201-287)
HOXD13 [14] = biological target: HOXD13 (Homo sapiens, UniProt P35453 263-343, T313A)
HOXA4 [15] = biological target: HOXA4 (Homo sapiens, UniProt Q00056 201-287, W262F)
HOXB6 [16] = biological target: HOXB6 (Homo sapiens, UniProt P17509 132-218, K202E)
HOXB6 [17] = biological target: HOXB6 (Homo sapiens, UniProt P17509 132-218)
ALX3 [18] = biological target: ALX3 (Homo sapiens, UniProt O95076 139-225, N203Q)
ALX3 [19] = biological target: ALX3 (Homo sapiens, UniProt O95076 139-225)
ALX3 [20] = biological target: ALX3 (Homo sapiens, UniProt O95076 139-225, L168Q)
ALX3 [21] = biological target: ALX3 (Homo sapiens, UniProt O95076 139-225, L168V)
ALX3 [22] = biological target: ALX3 (Homo sapiens, UniProt O95076 139-225, N203S)
ALX1 [23] = biological target: ALX1 (Homo sapiens, UniProt Q15699 118-204, L144V)
ALX1 [24] = biological target: ALX1 (Homo sapiens, UniProt Q15699 118-204, L144R)
ALX1 [25] = biological target: ALX1 (Homo sapiens, UniProt Q15699 118-204)
NKX2-6 [26] = biological target: T2, NKX2-6 (Homo sapiens, UniProt A6NCS4 118-204)
T2 sequence: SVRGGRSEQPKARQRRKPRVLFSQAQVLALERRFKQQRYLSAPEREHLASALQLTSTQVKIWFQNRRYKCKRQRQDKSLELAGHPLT

NKX2-6 [27] = biological target: T3, NKX2-6 (Homo sapiens, UniProt A6NCS4 118-204, F151L)
T3 sequence: T2 sequence with F34L

HOXA2 [28] = biological target: HOXA2 (Homo sapiens, UniProt O43364 129-215, R185T)
HOXA2 [29] = biological target: HOXA2 (Homo sapiens, UniProt O43364 129-215, R185K)
HOXA2 [30] = biological target: HOXA2 (Homo sapiens, UniProt O43364 129-215, Y150S)
HOXA2 [31] = biological target: HOXA2 (Homo sapiens, UniProt O43364 129-215)
Sequence of HOXA2 (Homo sapiens, UniProt O43364 129-215) (O43364 129-215): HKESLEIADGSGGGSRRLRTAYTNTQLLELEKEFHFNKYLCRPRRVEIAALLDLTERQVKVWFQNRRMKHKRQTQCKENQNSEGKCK

Sequence of HOXA4 (Homo sapiens, UniProt Q00056 201-287, W262F) (Q00056 201-287 W262F): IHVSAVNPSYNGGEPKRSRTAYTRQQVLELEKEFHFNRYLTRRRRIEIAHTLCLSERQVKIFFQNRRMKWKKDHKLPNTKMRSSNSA
Sequence of HOXA4 (Homo sapiens, UniProt Q00056 201-287, W262R) (Q00056 201-287 W262R): as the sequence (Q00056 201-287 W262F) above, with F62R counted along it
Sequence of HOXA4 (Homo sapiens, UniProt Q00056 201-287, R217L) (Q00056 201-287 R217L): as the sequence (Q00056 201-287 W262F) above, with R17L, F62W counted along it
Sequence of HOXA4 (Homo sapiens, UniProt Q00056 201-287) (Q00056 201-287): as the sequence (Q00056 201-287 W262F) above, with F62W counted along it
Sequence of HOXB6 (Homo sapiens, UniProt P17509 132-218, K202E) (P17509 132-218 K202E): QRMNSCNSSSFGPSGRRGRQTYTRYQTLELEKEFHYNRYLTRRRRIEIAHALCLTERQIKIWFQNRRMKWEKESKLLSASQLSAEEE
Sequence of HOXD13 (Homo sapiens, UniProt P35453 263-343) (P35453 263-343): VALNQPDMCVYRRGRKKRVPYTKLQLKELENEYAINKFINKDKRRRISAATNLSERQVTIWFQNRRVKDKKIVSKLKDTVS
Sequence of HOXD13 (Homo sapiens, UniProt P35453 263-343, T313A) (P35453 263-343 T313A): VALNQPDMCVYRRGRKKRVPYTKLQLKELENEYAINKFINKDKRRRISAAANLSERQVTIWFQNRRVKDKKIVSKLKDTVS
Sequence of VAX1 (Homo sapiens, UniProt Q5SQQ9 86-172, T142I) (Q5SQQ9 86-172 T142I): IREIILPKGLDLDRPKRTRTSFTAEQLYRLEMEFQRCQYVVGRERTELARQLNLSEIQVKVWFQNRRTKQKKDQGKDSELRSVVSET
Sequence of HOXB6 (Homo sapiens, UniProt P17509 132-218) (P17509 132-218): as the sequence (P17509 132-218 K202E) above, with E71K counted along it
Sequence of VAX1 (Homo sapiens, UniProt Q5SQQ9 86-172) (Q5SQQ9 86-172): as the sequence (Q5SQQ9 86-172 T142I) above, with I57T counted along it
Sequence of HOXD13 (Homo sapiens, UniProt P35453 263-343, T313R) (P35453 263-343 T313R): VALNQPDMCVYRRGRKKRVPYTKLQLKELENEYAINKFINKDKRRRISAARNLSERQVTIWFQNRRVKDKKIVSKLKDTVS
Sequence of VAX1 (Homo sapiens, UniProt Q5SQQ9 86-172, K157R) (Q5SQQ9 86-172 K157R): as the sequence (Q5SQQ9 86-172 T142I) above, with I57T, K72R counted along it
Sequence of PROP1 (Homo sapiens, UniProt O75360 56-141) (O75360 56-141): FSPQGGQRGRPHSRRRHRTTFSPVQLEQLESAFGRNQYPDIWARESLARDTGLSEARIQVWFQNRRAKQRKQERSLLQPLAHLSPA
Sequence of PROP1 (Homo sapiens, UniProt O75360 56-141, F88S) (O75360 56-141 F88S): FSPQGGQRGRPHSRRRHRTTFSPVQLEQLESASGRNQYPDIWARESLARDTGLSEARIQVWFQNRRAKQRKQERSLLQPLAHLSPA
Sequence of HOXA2 (Homo sapiens, UniProt O43364 129-215, R185K) (O43364 129-215 R185K): as the sequence (O43364 129-215) above, with R57K counted along it
Sequence of ALX3 (Homo sapiens, UniProt O95076 139-225, L168V) (O95076 139-225 L168V): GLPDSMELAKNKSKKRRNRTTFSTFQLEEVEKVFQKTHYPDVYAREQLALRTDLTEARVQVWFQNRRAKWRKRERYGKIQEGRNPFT
Sequence of NKX3-2 (Homo sapiens, UniProt P78367 192-278, P234S) (P78367 192-278 P234S): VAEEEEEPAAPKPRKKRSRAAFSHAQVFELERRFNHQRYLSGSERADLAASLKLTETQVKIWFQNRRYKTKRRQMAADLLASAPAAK
Sequence of PROP1 (Homo sapiens, UniProt O75360 56-141, R99H) (O75360 56-141 R99H): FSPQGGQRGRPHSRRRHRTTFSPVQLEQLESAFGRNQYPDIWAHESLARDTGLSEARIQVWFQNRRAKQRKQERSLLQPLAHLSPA
Sequence of ALX3 (Homo sapiens, UniProt O95076 139-225, N203Q) (O95076 139-225 N203Q): as the sequence (O95076 139-225 L168V) above, with V30L, N65Q counted along it
Sequence of HOXA2 (Homo sapiens, UniProt O43364 129-215, Y150S) (O43364 129-215 Y150S): as the sequence (O43364 129-215) above, with Y22S counted along it
Sequence of ALX1 (Homo sapiens, UniProt Q15699 118-204, L144V) (Q15699 118-204 L144V): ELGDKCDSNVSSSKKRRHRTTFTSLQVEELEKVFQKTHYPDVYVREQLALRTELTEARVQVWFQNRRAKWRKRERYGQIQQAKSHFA
Sequence of ALX3 (Homo sapiens, UniProt O95076 139-225, L168Q) (O95076 139-225 L168Q): as the sequence (O95076 139-225 L168V) above, with V30Q counted along it
Sequence of NKX3-2 (Homo sapiens, UniProt P78367 192-278) (P78367 192-278): as the sequence (P78367 192-278 P234S) above, with S43P counted along it
Sequence of ALX1 (Homo sapiens, UniProt Q15699 118-204, L144R) (Q15699 118-204 L144R): as the sequence (Q15699 118-204 L144V) above, with V27R counted along it
Sequence of ALX3 (Homo sapiens, UniProt O95076 139-225, N203S) (O95076 139-225 N203S): as the sequence (O95076 139-225 L168V) above, with V30L, N65S counted along it
Sequence of ALX3 (Homo sapiens, UniProt O95076 139-225) (O95076 139-225): as the sequence (O95076 139-225 L168V) above, with V30L counted along it
Sequence of HOXA2 (Homo sapiens, UniProt O43364 129-215, R185T) (O43364 129-215 R185T): as the sequence (O43364 129-215) above, with R57T counted along it
Sequence of ALX1 (Homo sapiens, UniProt Q15699 118-204) (Q15699 118-204): as the sequence (Q15699 118-204 L144V) above, with V27L counted along it

## CCGAGAGG
PROP1 [1]
  binding signal: 6.47 upbm affinity estimate (log intensity, higher = more binding, comparable within an allelic series)
PROP1 [2]
  binding signal: 6.52 upbm affinity estimate (log intensity, higher = more binding, comparable within an allelic series)
PROP1 [3]
  binding signal: 6.64 upbm affinity estimate (log intensity, higher = more binding, comparable within an allelic series)

## ATACTAAC
SIX6
  binding signal: 10.1 upbm affinity estimate (log intensity, higher = more binding, comparable within an allelic series)

## CGCGCGCG
VAX1 [4]
  binding signal: 7.34 upbm affinity estimate (log intensity, higher = more binding, comparable within an allelic series)
VAX1 [5]
  binding signal: 7.38 upbm affinity estimate (log intensity, higher = more binding, comparable within an allelic series)
VAX1 [6]
  binding signal: 7.37 upbm affinity estimate (log intensity, higher = more binding, comparable within an allelic series)

## CAGCCTCC
NKX3-2 [7]
  binding signal: 10.7 upbm affinity estimate (log intensity, higher = more binding, comparable within an allelic series)
NKX3-2 [8]
  binding signal: 10.7 upbm affinity estimate (log intensity, higher = more binding, comparable within an allelic series)

## CCCCAAGG
HOXA4 [9]
  binding signal: 9.82 upbm affinity estimate (log intensity, higher = more binding, comparable within an allelic series)
HOXA4 [10]
  binding signal: 9.69 upbm affinity estimate (log intensity, higher = more binding, comparable within an allelic series)
HOXD13 [11]
  binding signal: 9.45 upbm affinity estimate (log intensity, higher = more binding, comparable within an allelic series)
HOXD13 [12]
  binding signal: 9.55 upbm affinity estimate (log intensity, higher = more binding, comparable within an allelic series)
HOXA4 [13]
  binding signal: 9.65 upbm affinity estimate (log intensity, higher = more binding, comparable within an allelic series)
HOXD13 [14]
  binding signal: 9.53 upbm affinity estimate (log intensity, higher = more binding, comparable within an allelic series)
HOXA4 [15]
  binding signal: 9.86 upbm affinity estimate (log intensity, higher = more binding, comparable within an allelic series)

## AGGCTGGG
HOXA4 [9]
  binding signal: 9.88 upbm affinity estimate (log intensity, higher = more binding, comparable within an allelic series)
HOXA4 [10]
  binding signal: 9.85 upbm affinity estimate (log intensity, higher = more binding, comparable within an allelic series)
HOXD13 [11]
  binding signal: 9.56 upbm affinity estimate (log intensity, higher = more binding, comparable within an allelic series)
HOXD13 [12]
  binding signal: 9.59 upbm affinity estimate (log intensity, higher = more binding, comparable within an allelic series)
HOXA4 [13]
  binding signal: 9.82 upbm affinity estimate (log intensity, higher = more binding, comparable within an allelic series)
HOXD13 [14]
  binding signal: 9.67 upbm affinity estimate (log intensity, higher = more binding, comparable within an allelic series)
HOXA4 [15]
  binding signal: 9.84 upbm affinity estimate (log intensity, higher = more binding, comparable within an allelic series)

## CCCCCTAG
HOXA4 [9]
  binding signal: 9.8 upbm affinity estimate (log intensity, higher = more binding, comparable within an allelic series)
HOXB6 [16]
  binding signal: 8.81 upbm affinity estimate (log intensity, higher = more binding, comparable within an allelic series)
HOXA4 [10]
  binding signal: 9.86 upbm affinity estimate (log intensity, higher = more binding, comparable within an allelic series)
HOXA4 [13]
  binding signal: 9.77 upbm affinity estimate (log intensity, higher = more binding, comparable within an allelic series)
HOXA4 [15]
  binding signal: 9.73 upbm affinity estimate (log intensity, higher = more binding, comparable within an allelic series)
HOXB6 [17]
  binding signal: 8.86 upbm affinity estimate (log intensity, higher = more binding, comparable within an allelic series)

## CCGGCTCC
HOXA4 [9]
  binding signal: 9.74 upbm affinity estimate (log intensity, higher = more binding, comparable within an allelic series)
HOXA4 [10]
  binding signal: 9.52 upbm affinity estimate (log intensity, higher = more binding, comparable within an allelic series)
ALX3 [18]
  binding signal: 7.7 upbm affinity estimate (log intensity, higher = more binding, comparable within an allelic series)
HOXA4 [13]
  binding signal: 9.48 upbm affinity estimate (log intensity, higher = more binding, comparable within an allelic series)
ALX3 [19]
  binding signal: 7.5 upbm affinity estimate (log intensity, higher = more binding, comparable within an allelic series)
ALX3 [20]
  binding signal: 7.65 upbm affinity estimate (log intensity, higher = more binding, comparable within an allelic series)
ALX3 [21]
  binding signal: 7.64 upbm affinity estimate (log intensity, higher = more binding, comparable within an allelic series)
HOXA4 [15]
  binding signal: 9.75 upbm affinity estimate (log intensity, higher = more binding, comparable within an allelic series)
ALX3 [22]
  binding signal: 7.7 upbm affinity estimate (log intensity, higher = more binding, comparable within an allelic series)

## GACTCCGC
HOXA4 [9]
  binding signal: 9.83 upbm affinity estimate (log intensity, higher = more binding, comparable within an allelic series)
HOXA4 [10]
  binding signal: 9.81 upbm affinity estimate (log intensity, higher = more binding, comparable within an allelic series)
ALX1 [23]
  binding signal: 6.29 upbm affinity estimate (log intensity, higher = more binding, comparable within an allelic series)
ALX1 [24]
  binding signal: 6.35 upbm affinity estimate (log intensity, higher = more binding, comparable within an allelic series)
HOXA4 [13]
  binding signal: 9.59 upbm affinity estimate (log intensity, higher = more binding, comparable within an allelic series)
ALX1 [25]
  binding signal: 6.25 upbm affinity estimate (log intensity, higher = more binding, comparable within an allelic series)
HOXA4 [15]
  binding signal: 9.87 upbm affinity estimate (log intensity, higher = more binding, comparable within an allelic series)

## ATCATAAG
HOXA4 [9]
  binding signal: 10.4 upbm affinity estimate (log intensity, higher = more binding, comparable within an allelic series)
HOXB6 [16]
  binding signal: 9.66 upbm affinity estimate (log intensity, higher = more binding, comparable within an allelic series)
HOXA4 [13]
  binding signal: 11.8 upbm affinity estimate (log intensity, higher = more binding, comparable within an allelic series)
HOXB6 [17]
  binding signal: 10.3 upbm affinity estimate (log intensity, higher = more binding, comparable within an allelic series)

## CCCGTGTC
HOXA4 [9]
  binding signal: 9.85 upbm affinity estimate (log intensity, higher = more binding, comparable within an allelic series)
HOXA4 [10]
  binding signal: 9.73 upbm affinity estimate (log intensity, higher = more binding, comparable within an allelic series)
NKX2-6 [26]
  binding signal: 9.5 upbm affinity estimate (log intensity, higher = more binding, comparable within an allelic series)
HOXA4 [13]
  binding signal: 9.62 upbm affinity estimate (log intensity, higher = more binding, comparable within an allelic series)
NKX2-6 [27]
  binding signal: 9.22 upbm affinity estimate (log intensity, higher = more binding, comparable within an allelic series)
HOXA4 [15]
  binding signal: 9.79 upbm affinity estimate (log intensity, higher = more binding, comparable within an allelic series)

## GGCGAGCC
HOXA4 [9]
  binding signal: 9.78 upbm affinity estimate (log intensity, higher = more binding, comparable within an allelic series)
HOXA4 [10]
  binding signal: 9.59 upbm affinity estimate (log intensity, higher = more binding, comparable within an allelic series)
HOXA4 [13]
  binding signal: 9.66 upbm affinity estimate (log intensity, higher = more binding, comparable within an allelic series)
HOXA4 [15]
  binding signal: 9.76 upbm affinity estimate (log intensity, higher = more binding, comparable within an allelic series)

## ATAATGAG
HOXA4 [9]
  binding signal: 10.5 upbm affinity estimate (log intensity, higher = more binding, comparable within an allelic series)
HOXA2 [28]
  binding signal: 12.5 upbm affinity estimate (log intensity, higher = more binding, comparable within an allelic series)
HOXA4 [10]
  binding signal: 11.8 upbm affinity estimate (log intensity, higher = more binding, comparable within an allelic series)
HOXA2 [29]
  binding signal: 13.2 upbm affinity estimate (log intensity, higher = more binding, comparable within an allelic series)
HOXA4 [13]
  binding signal: 13.6 upbm affinity estimate (log intensity, higher = more binding, comparable within an allelic series)
VAX1 [4]
  binding signal: 12.8 upbm affinity estimate (log intensity, higher = more binding, comparable within an allelic series)
VAX1 [5]
  binding signal: 12.6 upbm affinity estimate (log intensity, higher = more binding, comparable within an allelic series)
HOXA2 [30]
  binding signal: 10.8 upbm affinity estimate (log intensity, higher = more binding, comparable within an allelic series)
HOXA4 [15]
  binding signal: 11.2 upbm affinity estimate (log intensity, higher = more binding, comparable within an allelic series)
HOXA2 [31]
  binding signal: 12.3 upbm affinity estimate (log intensity, higher = more binding, comparable within an allelic series)
VAX1 [6]
  binding signal: 12.5 upbm affinity estimate (log intensity, higher = more binding, comparable within an allelic series)
